Assay outcomes (PubChem BioAssay)
12-LOX inh: inhibitors of human 12S-lipoxygenase ALOX12; P18054; 580,000 compounds, 1.1% hits; Potency, µM (top dose mostly 108 µM), for inactives: top-dose activity change, negative = inhibition, actives largely listed as inhibitors; purified 12hLO, xylenol orange hydroperoxide absorbance
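Purified human 12hLO at 150 nM in 25 mM Hepes, 0.01% Triton X-100, pH 7.0, preincubated 15 min at room temperature with compound. Reaction started with 40 uM arachidonic acid, 30 min at room temperature. Hydroperoxide measured by Fe-xylenol orange, 573/405 nm absorbance ratio.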
RORgamma inh: inhibitors of mouse ROR gamma transcriptional activity | AID 2551 | 310,000 compounds, 5.4% hits | Drosophila S2 Gal4-RORgamma UAS-luciferase reporter, 20 h | Potency, µM (titrated, usually from 53.6 µM), inactives show top-dose activity change, negative = inhibition, most hits filed as inhibitors | P51450; note: nearly all actives have a fitted effect of over 60% in size
Target sequence (P51450 whole entry, looked up, the tested form may be a part): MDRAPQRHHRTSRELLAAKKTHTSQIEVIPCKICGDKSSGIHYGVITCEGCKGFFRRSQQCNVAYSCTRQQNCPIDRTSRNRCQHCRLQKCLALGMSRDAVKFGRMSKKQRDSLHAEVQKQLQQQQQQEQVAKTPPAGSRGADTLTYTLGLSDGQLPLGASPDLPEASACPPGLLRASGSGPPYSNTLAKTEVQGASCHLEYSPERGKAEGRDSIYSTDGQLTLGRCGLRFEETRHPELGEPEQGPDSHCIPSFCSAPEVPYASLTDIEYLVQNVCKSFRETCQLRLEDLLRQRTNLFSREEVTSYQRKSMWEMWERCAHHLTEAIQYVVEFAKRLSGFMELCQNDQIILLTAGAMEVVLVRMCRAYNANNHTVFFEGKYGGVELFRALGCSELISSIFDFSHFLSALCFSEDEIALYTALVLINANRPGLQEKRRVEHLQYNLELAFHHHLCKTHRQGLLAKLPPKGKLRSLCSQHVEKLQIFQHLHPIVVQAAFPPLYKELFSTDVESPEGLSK
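Luciferase reporter read in Schneider cells carrying Gal4-RORγ (mouse) and UAS-Photinus luciferase; cells given compound 1 h before 700 uM copper sulfate induction, then incubated 20 h at ambient temperature.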
DT40 TDP1 CPT: DT40-hTDP1 cell growth loss with CPT; chicken DT40 Tdp1-/-;hTDP1 cells + 20 nM CPT, ATP luminescence, 48 h; Potency, µM (highest dose often 46.2 µM), for the others: at the top dose activity change, negative = growth inhibition, actives largely listed as inhibitors; 420,000 compounds, 12% hits; note: nearly all actives have a fitted effect of over 55% in size
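Cell growth measured by CellTiter-Glo luminescence after a minimum 48 h, 37 C compound exposure with 20 nM CPT in Tdp1-knockout DT40 cells stably expressing hTDP1, seeded 400/well; qHTS titration format.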
VP16 counter: counter-screen for ROR gamma inhibitors: Gal4-VP16 reporter; 310,000 compounds, 3.5% hits; Potency, µM (top dose mostly 53.6 µM), without a hit: top-dose activity, negative = inhibition, actives largely listed as inhibitors; Drosophila S2 Gal4-VP16 UAS-luciferase, luminescence, 20 h;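 note: Gal4-VP16 expression switched on by copper sulfate through the metallothionein promoter; nearly all actives have a fitted effect of over 50% in size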
DT40 TDP1 no CPT: qHTS for Inhibitors of human tyrosyl-DNA phosphodiesterase 1 (TDP1): qHTS in cells in absence of CPT; DT40 Tdp1-/- hTDP1 cells, no CPT, ATP luminescence, 48 h; Potency, µM (doses to about 46.2 µM), without a hit: at the top dose activity change, negative = growth inhibition, actives largely listed as inhibitors; 420,000 compounds, 15% hits; AID 686978, 2013; note: nearly all actives have a fitted effect of over 55% in size
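Compound effects on proliferation are scored in DT40 Tdp1-/-;hTDP1 cells in the absence of CPT. ATP levels (CellTiter-Glo luminescence) are recorded after a ≥48 hr, 37 °C incubation.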
ELG1 DNA repair: blocks ELG1-dependent DNA repair in HEK293T cells | HEK293T ELG1-luciferase reporter, luminescence, 16 h; DNA damage induced by 5-fluorouridine | Potency, µM (doses to about 46.1 µM), inactives show at the top dose activity change, negative = inhibition, hits mostly inhibitors | 330,000 compounds, 2.3% hits | AID 504467; note: nearly all actives have a fitted effect of over 55% in size
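Step one: seed 2,000 cells per well. Step two: pin-transfer compound or DMSO alongside 5-fluorouridine. Step three: incubate 16 hr, 37 °C, 5% CO2. Step four: add ONE-Glo, wait 30 min, read luminescence.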
Active calls of the source: *; ? = inconclusive; . = not tested or not shown; [ ] = dose if it differs, or a comment. Only some compounds are listed: those with a hit (about 15% of all), similar ones and a draw of the others. Calls come from the whole dose curve; as a rule, active = well fitted curve in the direction sought with a large enough effect; inconclusive = small, poorly fitted or top-dose-only effect, or another doubt; inactive = no such curve, though single readings can be large; an effect the other way counts as inactive or inconclusive. % is set by controls: 0 for no effect and ±100 for the full control effect; potency is the fitted concentration of half-maximal effect.

SMILES	12-LOX inh	RORgamma inh	DT40 TDP1 CPT	VP16 counter	DT40 TDP1 no CPT	ELG1 DNA repair
C(#Cc1ccccc1)CNC12CC3CC(CC(C3)C1)C2	-22.3%	.	.	.	.	.
CCc1ccccc1NC(=O)C1CCN(C(=O)N2CCOc3ccccc32)CC1	3.9%	6.5%	?	-8.3%	20.6µM*	-0.6%
Cc1ccc(S(=O)(=O)Nc2ccc3c(c2)C(=O)N([C@@H](C)CO)C[C@@H](C)[C@@H](CN(C)S(=O)(=O)c2ccccc2)OCCCC[C@H](C)O3)cc1	?	.	8.2µM*	.	10.3µM*	.
COc1ccc2cc3cc(C(=O)NC4CC4)sc3nc2c1	-19.3%	?	23.1µM*	?	18.4µM*	?
Cc1cccc(CC(C)NC(=O)c2oc3c(F)cccc3c2C)n1 (stereo not drawn)	-4.6%	-8.1%	?	0.4%	10.3µM*	?
O=C(Oc1ccc(Br)cc1C(=S)N1CCOCC1)c1ccc([N+](=O)[O-])cc1[N+](=O)[O-]	?	-18.1%	20.6µM*	-24.9%	?	18.1%
C[C@@]12C(=O)Nc3cc(F)c(F)cc3C(=O)N1[C@H]1c3ccccc3OC[C@@H]1[C@@H]2c1ccccc1	?	.	?	.	18.4µM*	.
O=C(/C=C/c1cccs1)Nc1ccc(N2CCOCC2)c(S(=O)(=O)Nc2cc(Cl)ccc2Cl)c1	3.0%	37.3%	?	-11.3%	23.1µM*	?
CC1CCCN(C(=O)C2CCN(c3ncnc4c3nc3n4CCCCC3)CC2)C1 (stereo not drawn)	5.5%	2.7%	?	2.1%	23.1µM*	?
CC(=O)N1CC2(Cc3ccccc31)CN([S+](=O)([O-])c1c(C)noc1C)C2	29.0%	.	.	.	.	.
CCOc1ccc(CCNC(=O)c2ccc(CS(=O)(=O)Cc3ccccc3Cl)o2)cc1OCC	-29.8%	.	16.4µM*	.	23.1µM*	.
CCC(=O)NC(c1ccco1)c1cc(Cl)c2cccnc2c1O (stereo not drawn)	-22.9%	1.41µM*	?	2.82µM*	3.66µM*	-20.0%
Cc1ccc(-c2nc(CNC(=O)[C@@H]3CCC[C@H](N)C3)[nH]c2-c2ccccn2)cc1	35.6%	.	.	.	.	.
Cc1cccc(Nc2c3c(nc4ccccc24)CCC3)c1	?	7.08µM*	14.6µM*	?	18.4µM*	20.6µM*
COC(=O)N/N=C1\CCCc2c(C)cc(C)cc21	14.2%	4.7%	10.5%	-2.7%	-5.2%	-5.3%
Cn1cnnc1CC1CCN(C(=O)Nc2ccccc2)C1 (stereo not drawn)	10.8%	.	.	.	.	.
C=CCNC(=O)/C(C#N)=C/c1c(C)nn(-c2ccc(Cl)cc2)c1Cl	?	?	?	?	23.1µM*	-2.9%
CC(=O)N1CC2(Cc3ccccc31)CN(C(=O)c1ccccc1Cl)C2	39.4%	.	.	.	.	.
O=C(/C=C/c1cccs1)Nc1ccc(N2CCOCC2)c(S(=O)(=O)Nc2ccccc2Cl)c1	-22.5%	?	?	-10.8%	23.1µM*	?
O=C(c1cccs1)N(Cc1cccnc1)c1nc2c(Cl)cccc2s1	-11.4%	.	-21.3%	.	?	.
COC(=O)c1c(NC(=O)COC(=O)CNC(=O)c2ccco2)sc(C)c1C	10.9%	-10.5%	8.8%	-12.0%	5.4%	5.4%
COC(=O)c1cccc(NC(=O)Cc2nc(-c3ccccc3)sc2-c2ccc(C)cc2)c1	-17.9%	?	?	-11.1%	18.4µM*	?
CN(CC(=O)NC(=O)NCc1ccccc1)Cc1ccc(C(F)(F)F)cc1	-3.8%	.	.	.	.	.
Cc1cc(C)cc(Cn2c3ccc(NC(=O)NCCc4cccs4)cc3c(=O)n2C)c1	?	.	16.4µM*	.	?	.
COc1ccc(C(=O)N2CCC2(C)C(=O)NC(C)C)cc1OC (stereo not drawn)	-16.9%	.	10.3%	.	-8.5%	.
SMILES	12-LOX inh	RORgamma inh	DT40 TDP1 CPT	VP16 counter	DT40 TDP1 no CPT	ELG1 DNA repair
Cc1cc([N+](=O)[O-])nn1CC(=O)N/N=C/c1ccc(O)cc1O	-18.6%	?	8.2µM*	-6.1%	6.51µM*	?
CN(C)CCN(Cc1ccccc1)C(=O)Nc1ccc(C(=O)NCC(F)(F)F)cc1	22.8%	.	.	.	.	.
CC(=O)c1cccc(NC(=O)Cn2c(=O)oc3cc(S(=O)(=O)N4CCCC4)ccc32)c1	-5.2%	25.8%	4.3%	0.0%	-11.3%	-10.9%
COc1cc(/C=C2\SC(=O)NC2=O)ccc1Oc1ccc([N+](=O)[O-])cc1[N+](=O)[O-]	?	?	18.4µM*	-15.8%	16.4µM*	?
Cc1cccc(OCCCC(=O)NNC(=O)c2ccncc2)c1	-1.1%	.	-17.3%	.	-15.1%	13.8%
COc1ccc(-c2c(NC(=O)CC(C)C)oc3c(C)cccc3c2=O)cc1	25.1%	.	.	.	.	.
CC(NC(=O)Nc1ccc(Br)cc1)C(C)(C)C (stereo not drawn)	-0.8%	?	?	2.6%	?	?
Cc1csc(NC(=O)c2cc(-c3ccccc3)nc3ccccc23)n1	?	-126.4%	?	?	14.6µM*	?
Cc1cc(C)c2c(c1)/C(=N/NC(=S)Nc1ccc(F)cc1)CCC2	-22.7%	-21.9%	-7.4%	15.8µM*	-28.2%	?
COc1ccc(-n2nnnc2SCC(=O)Nc2ccc3c(c2)OCCO3)cc1OC	-12.7%[57.4 µM]	-43.6%	?	-12.1%	9.2µM*	?
COc1ccc(-c2cnnc(N/N=C/c3c(C)nn(-c4ccccc4)c3Cl)n2)cc1	24.8%	9.6%	3.66µM*	0.0%	5.17µM*	?
Cc1nnc(NC(=O)CCS(=O)(=O)Cc2ccccc2)s1	?	-16.5%	10.3µM*	-0.6%	?	-5.5%
COc1cccc(Cn2c(=O)c3[nH]cnc3n(-c3ccccc3C)c2=O)c1	-64.6%	25.9%	-28.9%	18.7%	?	14.8%
OC[C@H]1O[C@@H](n2cnc3cncnc32)[C@H](O)[C@@H]1O	0.6%	7.08µM*	0.259µM*	3.16µM*	0.461µM*	.
O=C(COc1ccc(/C=N/NC(=O)c2cc3ccccc3o2)cc1Br)Nc1ccccc1	?	3.16µM*	18.4µM*	2.24µM*	18.4µM*	?
CNC(=O)NC(=O)CN(Cc1ccc(C#N)cc1)Cc1cccc(F)c1	6.1%	.	.	.	.	.
Cn1c(=O)c2c(nc(NCc3ccccc3)n2CC(O)CO)n(C)c1=O (stereo not drawn)	2.8%	.	.	.	.	.
O=C(CCS(=O)(=O)c1cc(Br)cc2c1N(C(=O)C1CC1)CC2)NCc1ccccc1Cl	-8.4%	.	0.7%	.	-16.0%	.
